Test results published in PubChem BioAssay (NCI).
The panel holds about 83,000 compounds, 20% with a hit somewhere; the sample as a whole holds those more often.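 In brief: 96-well plates, 48 h treatment, single concentration, percent growth endpoint.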 Unmarked numbers belong to inactive results. Calls of active or inactive are those of the source. The calls were made as follows: active = growth percent below 10; inactive = the rest.

system: HL-60(TB) leukemia; test: NCI-60 one-dose screen, 48 h (100 = growth as untreated, 0 = no growth, -100 = all killed); conditions: 10 µM unless noted

Row | Structure (SMILES) | growth
1 | O=C(CN1CCN(c2ccc(Cl)cc2)CC1)N1CCN(c2nnc(-c3ccc(Cl)cc3)c(-c3ccc(Cl)cc3)n2)CC1 | 41.4%
2 | C=C1C(=O)O[C@H]2[C@H]1CC/C(COC(=O)CCCc1c[nH]c3ccccc13)=C\CC[C@@]1(C)O[C@@H]21 | 2.97% (active)
3 | CC(C)(C)c1ccc(O)c(Br)c1 | 156%
4 | C=CCNCCC#N | 109%
5 | N=C1/C(=C2\NC3C=CC=CC3S2)C(c2ccc(Cl)cc2)C2C(=O)N(c3ccccc3)C(=S)N12 (stereo not given) | 100%
6 | CCCCOP(=O)(OCCCC)C(C(=O)OCC)C(CC(=O)OCC)C(=O)OCC (stereo not given) | 102%
7 | CN1CCN(Cc2ccc(NC(=O)c3[nH]ncc3Nc3ccnc4ccnn34)cc2)CC1 | 45.5%
8 | O=c1c2cccc3c(Nc4ccccn4)ccc(c32)c2nc3ccccc3n12 | 62.3%
9 | COc1ccc(/C=C/C(=O)/C=C/c2cc3ccccc3[nH]c2=O)cc1 | 62.9%
10 | C[N+]1(CC2CO2)CCCCCC1 (stereo not given) | 109%
11 | O=S(=O)(NCCCNc1nccc(-c2c(-c3cccc(F)c3)nc3occn23)n1)c1ccc(F)cc1 | 5.83% (active)
12 | CN(C)CCOc1ccc(-c2nc3sccn3c2-c2ccnc(S(C)(=O)=O)n2)cc1 | 97.1%
13 | CCCCCCCCCCCC(=O)OC(C)C(=O)NCCCC (stereo not given) | 99.4%
14 | O=C1Nc2ccc(F)cc2/C1=C\c1nc(-c2ccccc2F)n2ccccc12 | 120%
15 | NCCCNc1nc2ccccc2c2c(=O)c3cc(F)cc(F)c3sc12 | 61.2%
